# Screening results (PubChem BioAssay)
# Rows were chosen to be rich in hits. Some 4.7% of all compounds tested hit in one or more screens of this group.
# FH mod = Identification of activators of human fumarate hydratase by quantitative high-throughput screening; FH coupled MDH/diaphorase resazurin fluorescence, 15 min; 0.22% of 54,000 active; Potency, µM (highest dose often 79.9 µM), hits mostly inhibitors; further: the screen sought activators but most active calls are inhibition curves; nearly all actives have a fitted effect of over 45% in size
# GALC G270D up = A Novel Cell-Based Assay to Identify Small Molecules for B -Galactocerebrosidase; 0.1% of 45,000 active; P54803; 145M-Twi-hGALC-G270D cells (Twitcher mouse brain line with human GALC G270D), HMU-beta-Gal fluorescence, 48 h; Potency, µM (titrated, usually from 57.5 µM), most hits filed as activators; further: nearly all actives have a fitted effect of over 65% in size
# Target sequence (P54803 whole entry G286D): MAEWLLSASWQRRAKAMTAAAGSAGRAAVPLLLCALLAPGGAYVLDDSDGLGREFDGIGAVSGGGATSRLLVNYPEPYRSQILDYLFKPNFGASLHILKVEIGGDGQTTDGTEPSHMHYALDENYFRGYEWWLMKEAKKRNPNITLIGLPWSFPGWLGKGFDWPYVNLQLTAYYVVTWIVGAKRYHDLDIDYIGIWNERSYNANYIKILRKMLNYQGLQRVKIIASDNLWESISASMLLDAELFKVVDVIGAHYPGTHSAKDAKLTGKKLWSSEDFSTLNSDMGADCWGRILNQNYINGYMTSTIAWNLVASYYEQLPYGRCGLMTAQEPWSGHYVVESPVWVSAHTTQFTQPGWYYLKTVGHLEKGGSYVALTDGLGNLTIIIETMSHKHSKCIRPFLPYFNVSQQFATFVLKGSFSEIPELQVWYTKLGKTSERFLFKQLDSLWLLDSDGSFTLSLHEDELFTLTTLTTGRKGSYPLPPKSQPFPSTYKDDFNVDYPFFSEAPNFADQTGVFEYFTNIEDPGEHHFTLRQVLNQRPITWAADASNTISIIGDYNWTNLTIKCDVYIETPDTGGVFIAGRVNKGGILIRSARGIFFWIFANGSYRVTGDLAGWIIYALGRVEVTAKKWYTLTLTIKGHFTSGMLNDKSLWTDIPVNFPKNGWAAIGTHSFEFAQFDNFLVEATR
#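 Fluorescence readout: HMU-β-gal cleavage by mutant GALC (0.1 mM final, citrate/phosphate pH 5.2 with 1 mg/mL taurocholate), stopped with carbonate/bicarbonate plus Triton X-100. Cells: murine Twitcher 145M-Twi expressing human G270D GALC; qHTS for activators.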
# NTMT1 inh = Primary qHTS for Inhibitors of N-terminal methyltransferase 1 (NTMT1): MTaseGlo Assay; Potency, µM (top dose mostly 114 µM), hits mostly inhibitors; NTMT1 MTase-Glo SAH luminescence, purified enzyme; 2.5% of 59,000 active; N-terminal Xaa-Pro-Lys N-methyltransferase 1 (Homo sapiens), Q9BV86; further: nearly all actives have a fitted effect of over 65% in size
# HTT-AS promoter = Primary qHTS for Identification of Small Molecule Activators of Huntingtin-Antisense Promoter Activity. HEK293 HTT-AS promoter firefly luciferase reporter, 24 h; response scale: percent change from vehicle, -100% = no light. Potency, µM (titrated, usually from 57.5 µM), hits mostly activators. 0.24% of 48,000 active; further: nearly all actives have a fitted effect of over 55% in size
#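 Quantitative HTS used concentration series of up to 57.5 uM final on HEK293 luciferase reporter cells, 24 h at 37 degrees C. Readout was Dual-Glo firefly luminescence.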
# HTT prom inh = Primary qHTS for Identification of Small Molecule Inhibitors of Huntingtin Promoter Activity | HEK293 HTT promoter firefly luciferase reporter, 24 h | Potency, µM (top dose mostly 57.5 µM), most hits filed as inhibitors | 0.93% of 48,000 active | AID 1508623, 2021; further: nearly all actives have a fitted effect of over 50% in size
#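 Firefly luciferase readout (Dual-Glo, 10 min RT) after 24 h, 37 °C compound exposure (final up to 57.5 uM) of HEK293 reporter cells cultured 24 h beforehand; PTC124 at 50 uM final as control inhibitor; activity scaled vehicle 0%, zero RLU -100%.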
# GPR32 ag = qHTS for Agonists of Human Resolvin D1 Receptor DRV1; Probable G-protein coupled receptor 32 (Homo sapiens), O75388; CHO-K1 GPR32 beta-arrestin PathHunter luminescence, 90 min; zero percent set by DMSO-only wells; activation, % at 76.9 µM; 2.5% of 48,000 active;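 active means activation of at least 60% and not above a set upper limit, about 1 call in 100 departs from these limits; inconclusive means activation of 40% to 60%, or above that upper limit; inactive means activation under 40%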
#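 Agonism was scored by beta-Gal fragment complementation (chemiluminescent read, 1 h detection at ambient temperature) reporting beta-arrestin binding to GPR32 in engineered CHO-K1 cells. Compound treatment lasted 90 min at 37 C, normalized to a DMSO basal control.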
# NNMT inh = Counterscreen qHTS for Inhibitors of N-terminal methyltransferase 1 (NTMT1): NNMT MTaseGlo assay | shares compounds with NTMT1 inh | NNMT MTase-Glo luminescence, SAH detection | Potency, µM (series often up to 57.1 µM), usual class: inhibitors | 10% of 120 active | AID 1645878, 2021
# A number is an active result; - = inactive; ? = inconclusive; . = not tested or not shown; ! = repeats disagree. Unless noted, the call rests on the fitted dose curve; in most records, active means well fitted curve in the direction sought with a large enough effect; inconclusive means small, poorly fitted or top-dose-only effect, or another doubt; inactive means no such curve, though single readings can be large; an effect the other way counts as inactive or inconclusive.
SMILES,FH mod,GALC G270D up,NTMT1 inh,HTT-AS promoter,HTT prom inh,GPR32 ag,others
CNC(=O)c1cc(C#N)cc(C)c1NC(=O)c1cc(Br)nn1-c1ncccc1Cl,-,.,-,.,.,.,
O=c1oc2ccccc2c(O)c1C(CC(O)c1ccc(-c2ccc(Br)cc2)cc1)c1ccccc1 (stereo not drawn),?,-,89µM,-,-,82,
CC[C@]1(O)CC[C@H]2[C@@H]3CCC4=CCCC[C@@H]4[C@H]3CC[C@@]21C,-,-,13µM,-,-,?,
Clc1ccc(C(c2ccc(Cl)cc2)n2cc[n+](CC(OCc3ccc(Cl)cc3Cl)c3ccc(Cl)cc3Cl)c2)cc1 (stereo not drawn),?,.,30µM,-,?,-,
Cc1ccc([N+](=O)[O-])[c]2c1[O][Hg]2,?,-,0.89µM,-,?,-,
CC(=O)c1ccc(NC(=O)c2sc3nc4c(cc3c2N)N2CCC4CC2)cc1,-,-,-,-,-,-,
Cc1cccc(Cn2cccc(C(=O)Nc3ccc(F)cc3F)c2=O)c1,-,-,-,-,28µM,-,
C[C@]12C/C(=C/O)C(=O)C[C@@H]1CC[C@@H]1[C@@H]2CC[C@@]2(C)[C@H]1CC[C@]2(C)O,-,-,?,-,-,89,
c1cc2c(cc1C1OC[C@@H]3C(c4ccc5c(c4)OCO5)OC[C@H]13)OCO2 (stereo partly drawn),-,.,-,.,.,.,
COc1cc2[nH]c(=O)n(-c3ccc(C)cc3)c(=O)c2cc1OC,-,-,-,-,-,-,
COC(=O)C1(C)CCC(O)C2(C)c3c(O)cc(C(C)C)cc3C(O)C(OC(C)=O)C12 (stereo not drawn),-,.,-,.,.,.,
Nc1c(C(=O)Nc2ccc(OC(F)(F)F)cc2)sc2nc3c(cc12)N1CCC3CC1,-,-,-,-,7.9µM,-,
COc1cc2[nH]c(=O)n(Cc3ccc(C(=O)N4CCN(c5ccc(Cl)cc5)CC4)cc3)c(=O)c2cc1OC,-,-,-,-,14µM,-,
Nc1ccccc1,-,-,20µM,-,-,-,
CN1C[C@H](CNC(=O)OCc2ccccc2)C[C@@H]2c3cccc4c3c(cn4C)C[C@H]21,-,-,-,-,-,80!,
Nc1ccc(N)cc1,-,-,?,-,-,-,
Cc1cccc(-c2nc(CN3C(=O)CN=C(c4ccccc4)c4ccccc43)c(C)o2)c1,-,-,-,-,?,63,
Clc1ccc(COC(Cn2ccnc2)c2ccc(Cl)cc2Cl)cc1 (stereo not drawn),-,-,-,-,-,-,
CCOC(=O)c1ccc(NC(=O)c2cccn(Cc3ccccc3F)c2=O)cc1,-,-,-,-,1.4µM,-,
CCOC(=O)c1ccc(NC(=O)c2cccn(Cc3ccc(C)cc3)c2=O)cc1,-,-,-,-,-,-,
CO[C@@H]1[C@H](O)[C@@H](O[C@@H]2C[C@H]3CC[C@@H]4C(CC[C@]5(C)[C@@H](C6=CC(=O)OC6)CC[C@]45O)[C@@]3(C)[C@H](O)C2)O[C@H](C)[C@@H]1O (stereo partly drawn),-,.,-,.,.,.,
C[C@@H]1CC[C@@]2(OC1)O[C@H]1C[C@H]3[C@@H]4CC=C5C[C@@H](O[C@@H]6O[C@H](CO)[C@@H](O[C@@H]7O[C@@H](C)[C@H](O)[C@@H](O)[C@H]7O)[C@H](O)[C@H]6O[C@@H]6O[C@@H](C)[C@H](O)[C@@H](O)[C@H]6O)CC[C@]5(C)[C@H]4CC[C@]3(C)[C@H]1[C@@H]2C,.,.,-,.,.,.,
C[C@H]1CN(Cc2ccc(CC(=O)N3CCC(Nc4cccc(F)c4)CC3)cc2)CCN1,-,.,-,.,.,.,
CC[C@@H](CO)NC(=O)[C@@H]1C=C2c3cccc4[nH]cc(c34)C[C@H]2N(C)C1,-,-,-,-,-,-,
COc1ccc(C(=O)N2CCN(c3nc4c(OC)cccc4s3)CC2)cc1OC,-,-,-,-,28µM,-,
SMILES,FH mod,GALC G270D up,NTMT1 inh,HTT-AS promoter,HTT prom inh,GPR32 ag,others
COc1ccc(Cc2nccc3cc(OC)c(OC)cc23)cc1OC,-,-,-,-,-,119!,
COc1cc2c(c(OC)c1OC)-c1ccc(SC)c(=O)cc1[C@@H](NC(C)=O)CC2,-,.,-,.,.,.,
CCOC(=O)c1ccc(NC(=O)c2sc3nc4c(cc3c2N)N2CCC4CC2)cc1,-,14µM,-,-,?,-,
COc1ccc2c(c[n+](C)c3c4cc5c(cc4ccc23)OCO5)c1OC,?,.,-,-,?,66,
O=C(NC1CN2CCC1CC2)c1cc2ccoc2cn1 (stereo not drawn),-,.,.,.,.,.,
CC1CCCC(=O)CCC/C=C/c2cc(O)cc(O)c2C(=O)O1 (stereo not drawn),-,.,7.9µM,.,.,.,NNMT inh=?
CNc1ccc2oc(C[C@H]3O[C@@]4(CC[C@H]3C)O[C@H](C(C)C(=O)c3ccc[nH]3)[C@H](C)C[C@H]4C)nc2c1C(=O)O (stereo partly drawn),-,.,?,.,.,.,
CCN(CC)C(=O)N[C@@H]1C=C2c3cccc4[nH]cc(c34)C[C@@H]2N(C)C1,-,-,-,?,-,64,
CCCN1CCc2cccc3c2[C@H]1Cc1ccc(O)c(O)c1-3,7.9µM,.,.,.,.,-,
CC[C@@H](CO)NC(=O)[C@@H]1C=C2c3cccc4c3c(cn4C)C[C@H]2N(C)C1,-,-,-,?,-,-,
CC(=O)C1CCC2C3CCC4C[C@@H](O)CCC4(C)C3CCC12C (stereo partly drawn),-,.,-,.,.,.,
